Sampled rows, rich in hits. Any-hit rate of the full collection: about 3.5%.
TbPYK inhibitor = blocks Trypanosoma brucei pyruvate kinase; Q57TT1; Potency, µM (series often up to 76.8 µM), hits mostly inhibitors; actives 0.12% (n = 410,000); TbPYK enzyme, Kinase-Glo Plus ATP luminescence, 45 min; AID 624173; note: nearly all actives have a fitted effect of over 50% in size
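In this concentration-response screen, enzyme-free wells defined baseline while DMSO plates tracked drift. Each reaction combined TbPYK, substrate, compound and 130 uM ADP for 45 min at room temperature. Kinase-Glo Plus luminescence gave the signal.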
NS1 function inh = blocks influenza NS1 protein function; Potency, µM (top dose mostly 46.1 µM); actives 0.4% (n = 270,000); calls by dose curve; note: actives are rising curves; nearly all actives have a fitted effect of over 50% in size
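S. cerevisiae expressing influenza A NS1, grown in glucose, washed, then diluted 1:100 into pH 6.0 -URA galactose medium with 23 nl compound. Growth recovery read as OD600; NS1-free strain serves as control.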
Sm TGR inh = S. mansoni TGR enzyme inhibition; actives 3% (n = 360,000); purified TGR, DTNB reduction, TNB absorbance 405 nm; Potency, µM (titrated, usually from 114 µM), hits mostly inhibitors; AID 485364; note: nearly all actives have a fitted effect of over 60% in size
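First, TGR (20 nM dispensed) and NADPH were mixed with compound. Second, a 15 min room-temperature incubation followed. Third, further NADPH and then DTNB were added to start the reaction. Finally, TNB absorbance was monitored kinetically.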
RE007 growth inh = less growth of the S. pombe RE007 Vpr strain; S. pombe RE007 Vpr strain, BacTiter-Glo ATP luminescence, 24 h; AID 651644; Potency, µM (doses to about 92.2 µM), actives largely listed as inhibitors; actives 0.21% (n = 360,000); active = well fitted falling curve with a large enough effect; inconclusive = small, poorly fitted or top-dose-only effect; inactive = no such curve, though single readings can be large or run the other way; note: nearly all actives have a fitted effect of over 50% in size
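Fission yeast RE007 carrying one integrated HIV-1 vpr copy, seeded at OD 0.01 in PMG+AL medium with 23 nL pinned compound. Grown 24 h at 30 degrees; viability read by BacTiter-Glo luminescence after 5 min.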
LmPK inhibitor = inhibitors of Leishmania mexicana pyruvate kinase. Q27686. purified LmPK, Kinase-Glo ATP luminescence, 1 h. Potency, µM (titrated, usually from 57.5 µM), hits mostly inhibitors. actives 0.37% (n = 290,000)
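Kinase-Glo luminescence read after 1 h RT reaction of 0.1 nM LmPK with 0.5 mM PEP and 0.1 mM ADP. Activity scaled between uninhibited and enzyme-free controls.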
Giardia FBPA inh = inhibitors of Giardia lamblia fructose-1,6-bisphosphate aldolase | A8B2U2 | Potency, µM (titrated, usually from 59.6 µM), hits mostly inhibitors | actives 0.71% (n = 290,000) | purified Giardia FBPA; note: nearly all actives have a fitted effect of over 55% in size
Target sequence (A8B2U2 whole entry, looked up): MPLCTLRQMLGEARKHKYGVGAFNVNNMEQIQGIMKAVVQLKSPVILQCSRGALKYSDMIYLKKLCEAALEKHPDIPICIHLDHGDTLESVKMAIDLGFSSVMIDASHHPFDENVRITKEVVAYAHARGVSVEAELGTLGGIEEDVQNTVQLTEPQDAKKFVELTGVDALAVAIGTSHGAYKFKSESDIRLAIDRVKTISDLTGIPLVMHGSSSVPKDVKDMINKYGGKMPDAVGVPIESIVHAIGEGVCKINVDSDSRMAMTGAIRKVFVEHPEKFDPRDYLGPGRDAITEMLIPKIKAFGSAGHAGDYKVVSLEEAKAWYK
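Giardia FBPA (40 nM reagent) was preincubated 10 min at RT with compound (up to 57.5 uM final), then substrate plus GAPDH/TPI/NAD/arsenate coupling system with diaphorase/resazurin was added; resorufin fluorescence (525/598 nm) was read after 20 min.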
Numbers stand for hits; 0 = inactive; ? = inconclusive; - = no result shown; [ ] = another dose, or the depositor's remark. Unless noted, calls come from the whole dose curve; as a rule, active = well fitted curve in the direction sought with a large enough effect; inconclusive = small, poorly fitted or top-dose-only effect, or another doubt; inactive = no such curve, though single readings can be large; an effect the other way counts as inactive or inconclusive.

SMILES	TbPYK inhibitor	NS1 function inh	Sm TGR inh	RE007 growth inh	LmPK inhibitor	Giardia FBPA inh
CCOC(=O)C1=C(C)N(c2ccc(OC)cc2)C(=O)/C1=C\c1cccs1	0	0	0	0	0	0
COc1cccc(C(C)(O)c2nc(-c3cccc(C(F)(F)F)c3)cs2)c1 (stereo not drawn)	0	-	-	?	-	-
COc1ccc(CNC(=O)c2ccc(-c3nc(CS(=O)c4ccc(C)cc4)c(C)o3)cc2)cc1 (stereo not drawn)	0	-	?	-	-	-
CN=C1N[C@H](c2ccccc2)N(c2ccccc2)S1	-	-	-	-	-	22µM
CCOc1ccc(C(=O)NCC(=O)NCC(c2ccco2)N2CCCCC2)cc1 (stereo not drawn)	0	-	89.1µM	0	-	-
COc1ccc(-c2cc(C(F)F)n3ncc(C(=O)n4ccnc4C)c3n2)cc1	0	0	89µM	0	0	0
COc1ccc(N=Nc2cc(C)ccc2O)cc1	0	0	0	0	?	0
CC(=O)c1ccc(NC(=O)C2C3C=CC(O3)C2C(=O)O)cc1 (stereo not drawn)	0	0	0	0	0	0
Cc1csc(NC(=O)c2cn3ccccc3n2)n1	?	-	0	?	14µM	?
Cc1c(C)c2c(c(C)c1OC(=O)CCC(=O)OCCO)CC[C@](C)(CCC[C@H](C)CCC[C@H](C)CCCC(C)C)O2	0	-	-	-	-	-
CC1(C)COC(c2ccc(F)c([N+](=O)[O-])c2)=N1	0	0	50µM	0	0	0
NC1CCc2cc(O)c(O)cc2C1 (stereo not drawn)	?	0	44.7µM	0	-	0
CCc1c(C)sc2c1CCN(Cc1cccc(OC)c1)C2c1ccccc1 (stereo not drawn)	0	-	0	-	-	-
COc1ccccc1C(=O)Nc1nnc(SCc2cc(=O)c3cc(Cl)ccc3[nH]2)s1	0	-	0	-	-	-
COc1ccccc1NC(=O)/C(C#N)=C/C=C/c1ccco1	0	0	0	0	0	0
CCN=C1S/C(=C/c2ccc(-c3ccc(F)cc3)o2)C(=O)N1CC	0	0	45µM	0	0	0
CCOc1ccc(-c2nnc(SCC(=O)NCc3ccc(Cl)cc3)o2)cc1	0	-	14.1µM	-	-	-
CC(C)CNC(=O)CSc1nnc2ccccn12	0	-	0	0	0	0
COc1ccc(N2CCC(CNC(=O)Nc3ccc(OC)cc3OC)C2)cc1 (stereo not drawn)	0	0	45µM	0	0	?
COc1cc([N+](=O)[O-])ccc1-c1ccc(C(=O)Nc2ccc(NC(C)=O)cc2)o1	?	?	20µM	0	0	0
Cc1cc(=O)[nH]c(SCC(=O)O)c1C#N	0	0	0	0	0	0
CC(CC1C(C#N)=C(N)OC2=C1C(=O)CCC2)c1ccccc1 (stereo not drawn)	0	0	1.3µM	0	0	0
COc1cc(OC)c(NC(=O)/C=C/C(=O)O)cc1Cl	0	0	50µM	0	0	0
FC(F)(F)c1cc(-c2ccco2)nc(NCc2cccs2)n1	0	0	20µM	0	0	0
CCOC(=O)c1cc(S(=O)(=O)Nc2ccccc2)[nH]n1	0	-	0	-	-	-
SMILES	TbPYK inhibitor	NS1 function inh	Sm TGR inh	RE007 growth inh	LmPK inhibitor	Giardia FBPA inh
C#CCn1c(=O)c2c(nc(/C=C/c3cccc(OC)c3)n2C)n(CCCO)c1=O	-	-	-	-	-	0
O=C(O)CCc1ccc(-c2ccc(Br)cc2)n1-c1ccc(O)cc1	0	0	28µM	0	0	0
O=C(NC1CC1)c1ccc(CSCc2cccc(F)c2)o1	0	0	35µM	0	0	0
CCCN1CCC(=O)N([C@H](CSc2ccccc2)c2ccccc2)CC1	0	0	40µM	0	0	0
Cc1nc2c(-c3ccccc3)c(C)nn2c(C)c1CCC(=O)NCc1ccc(F)cc1	0	-	0	-	-	-
CCC(=O)OC1(C)C(=O)C=C2C=C(c3ccsc3)OC=C2C1=O (stereo not drawn)	0	0	32µM	0	0	?
CC(=O)O[C@H](C)OC(=O)[C@@H](C)c1ccc(-c2ccccc2)c(F)c1	0	-	-	-	-	-
C=CCN(CC=C)c1cnn(-c2nc3ccccc3[nH]2)c(=O)c1Cl	0	0	0	0	16µM	0
Cc1[nH]c2ccc(O)cc2c1CCN	0	0	40µM	0[18.4 µM]	-	3.5µM
Cc1ccc(NC(=O)N2CCC(CN3CCC(C)CC3)CC2)cc1F	0	-	0	-	-	-
Cc1ccc(N2C(=O)C3C4C=CC(CNC(=S)N5CCN(c6ccccc6)CC5)(O4)C3C2=O)cc1 (stereo not drawn)	0	-	2.5µM	5.6µM	0[11.5 µM]	0
CCOC(=O)c1c(C)oc2c1c1c(c3ccccc32)OCN(Cc2cccnc2)C1	0	0	0.35µM	0	0	5µM
CCOc1ccc(CNC(=O)C2CCCN(c3nn4cc(-c5ccc(OC)cc5)nc4s3)C2)cc1 (stereo not drawn)	0[15.4 µM]	-	0	-	-	-
COc1ccc(N2C(=O)CC(N3CCN(c4cccc(Cl)c4)CC3)C2=O)cc1 (stereo not drawn)	0	0	0	0	0	0
CC(=O)c1cccc(NS(=O)(=O)c2cccc(S(=O)(=O)c3ccc(Br)cc3)c2)c1	0	-	13µM	-	-	-
Cc1nnc(N2C(=O)c3oc4ccccc4c(=O)c3C2c2ccc(Cl)cc2)s1 (stereo not drawn)	0	-	0	-	-	-
CCc1nc(N)c(C#N)c(-c2ccco2)c1C	0	0	0	0	0	0
O=C(C1=NNCC1c1ccccc1)C1OC1c1ccccc1 (stereo not drawn)	0	0	22µM	0	0	0
COc1cc2c(c(OC)c1OC)-c1c(cc3c(c1OC)OCO3)C[C@@H](C)[C@](C)(O)C2	0	-	-	-	-	-
CCC(=O)Nc1cc(C)c(NC(=O)c2ccco2)cn1	0	0	0	0	0	0
COc1ccc(C(=O)NC(=S)Nc2ccc(CN3CCCCC3)cc2)cc1Cl	0	0	40µM	0	0	0
COc1ccc(C2C(C(=O)/C=C/c3ccco3)=C(O)C(=O)N2CCN2CCOCC2)cc1OC (stereo not drawn)	0	-	11µM	0	0[11.5 µM]	?
Nc1ccc(Nc2ccccc2)c(Cl)c1	0	0	11µM	0	0	0
COc1ccc(N2C(=O)CS(=O)(=O)C23C(=O)N(Cc2ccc(F)cc2)c2ccc(C)cc23)cc1 (stereo not drawn)	0	-	0	-	-	-
Cc1ccc(CNC(=O)C2CCCN(S(=O)(=O)c3ccc4c(c3)oc(=O)n4C)C2)cc1 (stereo not drawn)	0	-	0	-	-	-
Cn1cccc1CC(=O)N/N=C/C=C/c1ccco1	0	?	11µM	0	0	?
CCCOc1cc(N)ccc1C(=O)OCCN(CC)CC	0	-	0	0[18.4 µM]	-	0
CCN(CC)c1ccc(NC(=O)CCc2nc3cccnc3n2Cc2cccs2)c(C)c1	0	-	0	-	-	-
CCC(C)N1C(=O)/C(=C\c2cnc(N(C)C)nc2)C(=O)NC1=S (stereo not drawn)	?	0	10µM	0	0	0

Screening results deposited in PubChem by National Center for Advancing Translational Sciences (NCATS).
